{"source": "PubChem BioAssay (NCI)", "note": "This is part of a sample that, as a whole, favours compounds with a hit. Of some 83,000 tested, about 20% had one in any assay.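 Method: cells in 96-well plates; compound added at one concentration; 48 h incubation; percent growth measured; values under 10 scored active.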 A number with no mark means an inactive call. Calls of active or inactive are those of the source.", "data": [{"tested_on": "IGROV1 ovarian", "experiment": "NCI-60 one-dose screen, 48 h (100 = growth as untreated, 0 = no growth, -100 = all killed)", "conditions": "10 µM unless noted", "values": [{"smiles": "CC1=CC[C@@H]2C(C)(C)C(=O)CC[C@@]2(C)[C@@H]1COc1ccc2ccc(=O)oc2c1", "growth": "77.9%"}, {"smiles": "COc1ccc(/C=C2\\N=C(Nc3ccccc3)N(NC(=O)c3ccccn3)C2=O)cc1", "growth": "95.7%"}, {"smiles": "COc1ncc(-c2ccc3nccc(C#CCCCCC(=O)NO)c3c2)cc1NS(=O)(=O)c1ccc(F)cc1F", "growth": "-21.6% (active)"}, {"smiles": "COc1ccc2c(c1)C(C)Cc1c(Cl)ncnc1N2C", "note": "(stereo not drawn)", "growth": "23.7%"}, {"smiles": "CC[C@@H]1NC(=O)[C@@H]2CCCCN2C(=O)[C@@H]2CCCN2C(=O)[C@@H](NC(=O)[C@H](Cc2cc(F)cc(F)c2)NC(=O)Nc2ccc(C3CC3)cc2F)[C@H](C)OC(=O)[C@@H]2C[C@@H](C)CN2C1=O", "growth": "28.5%"}, {"smiles": "CCN(CC)c1cc(N)c(Cc2c(N)cc(N(CC)CC)cc2Cl)c(Cl)c1", "growth": "54.7%"}, {"smiles": "O=C1COCCN1c1ccc(Nc2nc(Cl)nc(N3CCOCC3)n2)cc1", "growth": "103%"}, {"smiles": "Cn1cc(-c2nnc(-c3cn(C)c4ncc(Br)cc34)s2)c2cc(Br)ccc21", "growth": "73.9%"}, {"smiles": "Nc1ccc2c(c1)Cc1cc(NC(=O)C(F)(F)F)ccc1-2", "growth": "114%"}, {"smiles": "COc1ccc(-c2cc(-c3ccc(Cl)cc3)nc(NCCCCNc3ccnc4cc(Cl)ccc34)n2)cc1", "growth": "60.8%"}, {"smiles": "C#C[C@]1(O)CC[C@H]2[C@@H]3CC=C4c5nc(Nc6ccc(OC)cc6OC)sc5CC[C@]4(C)[C@H]3CC[C@@]21C", "growth": "43.2%"}, {"smiles": "CNC(=O)c1cc(Oc2ccc3nc(NC(=O)c4ccc5ncccc5c4)sc3c2)ccn1", "growth": "93.3%"}, {"smiles": "COc1ncc(-c2ccc3nccc(C#CCCCCC(=O)O)c3c2)cc1NS(=O)(=O)c1ccc(F)cc1F", "growth": "-13% (active)"}, {"smiles": "CCc1ccc(C2=C/C(=C/c3ccccc3)C(=O)N2CCc2ccc(S(N)(=O)=O)cc2)cc1", "growth": "91.4%"}, {"smiles": "Cc1ccc(-c2cn(C/C=C3\\C=CN(S(=O)(=O)c4ccccc4)CC3)nn2)cc1", "growth": "104%"}, {"smiles": "CCN1c2ccccc2C(Cl)(c2ccc(N(C)C)cc2)c2ccccc21", "growth": "-20.3% (active)"}, {"smiles": "COc1ccc(-c2ccc(NNC(=O)c3ccc(F)cc3)nn2)cc1OC", "growth": "22.1%"}, {"smiles": "c1ccc(-c2nnc(-c3c[nH]c4ncccc34)s2)cc1", "growth": "54.6%"}, {"smiles": "COc1c(B(O)O)cccc1-c1nc2ccc3[nH]ncc3c2c2c1CCC2", "growth": "42%"}, {"smiles": "O=C1/C(=C\\c2cccn2Cc2ccccc2)c2ccccc2N1c1c(Cl)cccc1Cl", "growth": "28.2%"}, {"smiles": "CN(C)c1ccc(-c2ccc(-c3ccc(C(=N)N)cc3)s2)cc1", "growth": "-63.5% (active)"}, {"smiles": "CC(C)(C)c1cc(C(=O)Nc2ccc(C(=O)NCCN)cc2)cc(C(C)(C)C)c1", "growth": "52.9%"}, {"smiles": "CC1=CC[C@@H]2C(C)(C)[C@@H](O)CC[C@@]2(C)[C@@H]1COc1ccc2ccc(=O)oc2c1", "growth": "57.9%"}, {"smiles": "CCn1cc(-c2cc(-c3ccc(Cl)cc3)nc(N)n2)c(-c2ccc(Br)cc2)n1", "growth": "68.1%"}, {"smiles": "COc1cc(-c2cc(-c3ccc(Nc4ncnc5cc(Cl)ccc45)cc3)nc(N3CCCCC3)n2)cc(OC)c1OC", "growth": "90.5%"}, {"smiles": "Cn1cc(-c2nnc(-c3ccccc3)s2)c2cc(Br)cnc21", "growth": "43.7%"}, {"smiles": "CC(=O)Nc1ccc2nc3ccc(NC(C)=O)cc3[n+](-c3ccccc3)c2c1", "growth": "92.8%"}, {"smiles": "Cc1cccc(C[C@H](NC(=O)Nc2ccc(Cl)cc2F)C(=O)N[C@@H]2C(=O)N3C[C@H](O)C[C@H]3C(=O)N3CCCC[C@H]3C(=O)N[C@@H](C)C(=O)N3C[C@H](C)C[C@H]3C(=O)O[C@H]2C)c1", "growth": "9.47% (active)"}, {"smiles": "COc1ccc(NC(=S)NNc2ccc(-c3ccc(OC)c(OC)c3)nn2)cc1", "growth": "103%"}, {"smiles": "Cn1cc(-c2nnc(-c3cn(C)c4ncccc34)s2)c2ccccc21", "growth": "70.2%"}, {"smiles": "Fc1cc2[nH]ncc2c2c3c(c(-c4cn[nH]c4C(F)(F)F)nc12)C1CCC3C1", "note": "(stereo not drawn)", "growth": "-13% (active)"}, {"smiles": "COc1ccc2nc3cc(Cl)ccc3c(Nc3ccc(O)cc3)c2c1", "growth": "71.3%"}, {"smiles": "CCOC(=O)n1cc(C2=C(c3ccc(OC)c(OC)c3)COC2=O)c2ccccc21", "growth": "18.2%"}, {"smiles": "C[n+]1c(-c2ccccc2)c2cc(N)ccc2c2ccccc21", "growth": "23.6%"}, {"smiles": "Fc1cc2[nH]ncc2c2c3c(c(-c4cn[nH]c4)nc12)CCCC3", "growth": "1.4% (active)"}, {"smiles": "CCN(CC)c1ccc2cc(NC(=O)OCCNC(=O)CCNC(=O)[C@H](CC(C)C)NC(=O)C(C)(C)NC(=O)C(C)(C)NC(=O)[C@H](CC(C)C)NC(=O)CCNC(=O)C(C)(C)NC(=O)[C@H](CC(C)C)NC(=O)CCNC(=O)[C@@](C)(CC)NC(=O)[C@H](C)NC(=O)CCNC(=O)C(C)(C)NC(=O)[C@H](C)NC(=O)[C@@H]3CCCN3C(=O)[C@@](C)(CC)NC(=O)[C@H](Cc3ccccc3)NC(=O)C3CCCN3C(=O)C(C)(C)NC(=O)C3CCCN3C(=O)C(C)(C)NC(C)=O)c(=O)oc2c1", "note": "(stereo partly drawn)", "growth": "-69.3% (active)"}, {"smiles": "COc1cc(NCc2cn(-c3ccc(C(=O)O)cc3)nc2-c2ccc(C(=O)O)cc2)cc(OC)c1OC", "growth": "97.1%"}, {"smiles": "CC(C)CCSc1nc(N)nc2nc[nH]c12", "growth": "79.9%"}]}]}
